{"source": "PubChem BioAssay AID488895", "about": "(Broad Institute, 2010)", "note": "The campaign covered roughly 340,000 compounds. About 120 (0.035%) were called active. The sample as a whole holds a higher share of actives than the screen did. Unmarked numbers belong to inactive results.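 Rule for the calls: active = mean replicate inhibition at least 50% and at least half of replicates individually reaching 50%; inconclusive = only one of the two criteria met; inactive = neither criterion met.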"}
{"assay": "E. coli Tat export inhibitors, primary screen, MC4100, TorA-mCherry reporter, fluorescence, single point (AID 488895);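 note: exported cargo escapes ClpAP degradation while cytoplasmic cargo is degraded and loses fluorescence; 0% = median of neutral control wells and 100% = median of NaSCN control wells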", "conditions": "at 10 µM, stronger effect = higher value"}
{"smiles": "N#Cc1nc(N)nc(N(c2ccccc2)c2ccccc2)n1", "inhibition": "-1.07%"}
{"smiles": "COc1ccc(Cl)cc1NC(=O)CN(C)C(=O)c1ccc2n[nH]nc2c1", "inhibition": "-3.85%"}
{"smiles": "O=C(/C=C/Nc1ccc(S(=O)(=O)Nc2cnc3ccccc3n2)cc1)c1cccnc1", "inhibition": "-0.716%"}
{"smiles": "O=C(CN1CCN(S(=O)(=O)c2ccc(F)cc2)CC1)NC1CC1", "inhibition": "2.17%"}
{"smiles": "Nc1nc(Sc2ncccc2[N+](=O)[O-])n[nH]1", "inhibition": "-8.21%"}
{"smiles": "COc1c(N2CCN(C(=S)Nc3ccccc3F)C(C)C2)c(F)cc2c(=O)c(C(=O)O)cn(C3CC3)c12", "note": "(stereo unspecified)", "inhibition": "91.3% (active)"}
{"smiles": "O=C(Cc1ccccc1F)NC1CCSc2ccccc21", "note": "(stereo unspecified)", "inhibition": "-4.99%"}
{"smiles": "COC(=O)c1ccc(CN(c2ccccc2OC)S(=O)(=O)c2cccs2)o1", "inhibition": "22.7%"}
{"smiles": "C=CCSC(CC)(CC)C(N)=O", "inhibition": "-4.28%"}
{"smiles": "CCc1nc(C)cn1S(=O)(=O)c1cc([N+](=O)[O-])ccc1Cl", "inhibition": "-13.2%"}
{"smiles": "CC(C)C(=O)Nc1ccc2c(c1)oc1ccccc12", "inhibition": "-2.62%"}
{"smiles": "NC(=O)C[C@@H]1NC(=O)CNC(=O)c2cc([N+](=O)[O-])cc(I)c2NCCC(C(N)=O)NC1=O", "note": "(stereo partly specified)", "inhibition": "-3.55%"}
{"smiles": "O=C1NCCn2nc3ccccc3c21", "inhibition": "-31.2%"}
{"smiles": "CC1Sc2ccc(C(=O)NCc3ccccc3Cl)cc2NC1=O", "note": "(stereo unspecified)", "inhibition": "-5.09%"}
{"smiles": "Cc1ccc(NC(=S)NC(NC(=O)Cc2cccc3ccccc23)C(Cl)(Cl)Cl)cc1", "note": "(stereo unspecified)", "inhibition": "-13%"}
{"smiles": "CC1CCCCC1NC(=O)Cn1c(=O)cnc2ccccc21", "note": "(stereo unspecified)", "inhibition": "2.53%"}
{"smiles": "Cc1noc(C)c1CCC(=O)O", "inhibition": "1.5%"}
{"smiles": "COCCCn1c(SCc2cccc(OC)c2)nc2cc(OC)c(OC)cc2c1=N", "inhibition": "8.62%"}
{"smiles": "CN1CCN(c2cc3c(cc2F)c(=O)c(C(=O)O)cn3CCF)CC1", "inhibition": "81.7% (active)"}
{"smiles": "COc1cc(C2C(C#N)=C(C)NC3=C2C(=O)CC(C)(C)C3)ccc1O", "note": "(stereo unspecified)", "inhibition": "4.04%"}
{"smiles": "CCN(CC)c1ccc(C(=O)c2cnc(/N=C/N(C)C)s2)cc1", "inhibition": "12.9%"}
{"smiles": "CCC(C)NC(=O)C1c2ccccc2C(=O)N1Cc1ccccc1", "note": "(stereo unspecified)", "inhibition": "-2.59%"}
{"smiles": "COc1ccc(S(=O)(=O)Nc2cccc3c2O[C@H](CN(C)S(=O)(=O)c2ccc(OC)cc2)[C@@H](C)CN([C@H](C)CO)C3=O)cc1", "inhibition": "0.274%"}
{"smiles": "CCCNC(=O)N1CCC(c2ccc3c(c2)OCO3)CC1", "inhibition": "3.31%"}
{"smiles": "CCn1ccnc1CN1CCCC(C(=O)c2ccc3c4c(cccc24)CC3)C1", "note": "(stereo unspecified)", "inhibition": "-0.858%"}
{"smiles": "CCOC(=O)N1CCC(N2Cc3cccc(C(=O)Nc4c(C)cccc4CC)c3C2=O)CC1", "inhibition": "14.7%"}
